# Data published in PubChem BioAssay (NCI).
# Several values for one entry are separate records, joined by “and”; a condition that tells them apart may be missing. Equal entries are not always repeated. The panel holds about 83,000 compounds, 20% with a hit somewhere; the sample as a whole holds those more often.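 How to read the values: 0–100, growth inhibition (40 = 60% inhibited); 0, no net growth; -100 to 0, cell death (-40 = 40% of starting cells died; -100 = all dead).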 Some structures have more than one record in an assay (separate samples or runs), and their calls can disagree. Activity calls are given as the source filed them. Rule for the calls: active = growth percent below 10; inactive = the rest.
# System: MDA-MB-468 breast
# Assay: NCI-60 one-dose screen, 48 h (100 = growth as untreated, 0 = no growth, -100 = all killed)
# Conditions: 10 µM unless noted
row,SMILES,growth
1,COc1ccc(C(=O)CSc2nc3c(c(Nc4ccc(S(N)(=O)=O)cc4)n2)CCCC3)cc1,108% (inactive)
2,COc1cc2nc(N3CCC[C@@H](NC(=O)C4COc5ccccc5O4)C3)nc(N)c2cc1OC (stereo not given in full),108% (inactive) and 103% (inactive)
3,C=C1CC[C@@H]2[C@](C)(COC(C)=O)[C@H](OC(C)=O)CC[C@@]2(C)[C@@H]1CC(Nc1ccc(S(=O)(=O)Nc2nccs2)cc1)C1=CCOC1=O (stereo not given in full),-59.9% (active)
4,CC1=C(/C=C/C(C)=C/C=C/C(C)=C/C=N/NC(=S)NC(=S)N/N=C/C=C(C)/C=C/C=C(C)/C=C/C2=C(C)CCCC2(C)C)C(C)(C)CCC1,10.1% (inactive) and -26.7% (active)
5,O=S(=O)(O)c1ccc(Cl)c(Cl)c1,115% (inactive)
6,CCCCN(CCCC)c1ccc(C(=N)c2ccc(N(C)C)cc2)cc1,-76.5% (active)
7,Cc1cc(N(CCCNc2ccnc3cc(Cl)ccc23)Cc2ccco2)nc(N2CCN(C)CC2)n1,73.7% (inactive)
8,O=C(N/N=C/[C@H](O)[C@H](O)[C@H](O)CO)c1ccc(NC(=O)c2cccnc2)cc1,113% (inactive)
9,Cc1ccc(N=c2nc3sc4c(C)ccc(C)c4n3c(N)c2C#N)cc1,115% (inactive)
10,COc1ccc(C)c2sc(N(Cc3cccnc3)C(=O)c3ccc(C#N)cc3)nc12,-13.4% (active)
11,CCc1ccc(NC(=O)N[C@@H](Cc2cccc(F)c2)C(=O)N[C@@H]2C(=O)N3CCC[C@H]3C(=O)N3CCCC[C@H]3C(=O)N[C@@H](C)C(=O)N3C[C@H](C)C[C@H]3C(=O)O[C@H]2C)c(F)c1,-18.2% (active)
12,COc1ccc(N/N=C/c2c(-c3ccc(S(C)(=O)=O)cc3)nc3ccccn23)cc1,58.2% (inactive)
13,Cc1ccccc1NC(=O)N/C(N)=N/c1nc(-c2cccc([N+](=O)[O-])c2)cs1,6.27% (active)
14,O=c1c2cccc(F)c2sc2c(NCCCNCCO)nc3ccccc3c12,-18.3% (active)
15,O=C(Cn1cc(CN2C(=O)c3ccc([N+](=O)[O-])cc3C2=O)nn1)Nc1ccc(F)cc1Cl,97.9% (inactive)
16,c1ccc(CNc2c3ccccc3nc3ccccc23)cc1,19.4% (inactive)
17,CC(=O)Nc1nc(C)c(-c2csc(Nc3ccccc3)n2)s1,4.66% (active)
18,O=C1Nc2ccccc2/C1=C/c1nc2ccccc2c(=O)[nH]1,93% (inactive)
19,C#C[C@H]1CCCCCC1O (stereo not given in full),99.3% (inactive)
20,NC1=C(Cl)C(=O)c2ccccc2C1=O,36.5% (inactive)

row,SMILES,growth
1,O=S(=O)(NCCCNc1nccc(-c2c(-c3ccccc3)nc3sccn23)n1)c1ccc(F)cc1,35.5% (inactive)
2,CC(C)(C)n1cc(-c2ccnc(NCCCNS(=O)(=O)c3ccc(Cl)cc3)c2)c(-c2cccc(O)c2)n1,-44.5% (active)
3,Cc1[nH]c(C(=O)Nc2ccc(C(N)=O)cc2N2CCOC(C)C2)c(Cl)c1Cl (stereo not given),102% (inactive)
4,Cc1cc(N2CCCCC2)nc(N(CCNc2ccnc3cc(Cl)ccc23)Cc2ccco2)n1,-0.362% (active)
5,COc1cc([C@@H](CCO)C[C@H](C)c2ccc3ccccc3c2)cc(OC)c1OC,17.2% (inactive)
6,COc1ccc(C(=O)NNc2nc(Cl)nc(N3CCN(C(c4ccccc4)c4ccccc4)CC3)n2)cc1,-31.9% (active)
7,Cc1ccc(-c2nc(/C=C3/C(=O)N(C)c4ccc(F)cc43)c3ccccn23)cc1,101% (inactive)
8,COc1ccc(Cn2cc3c(c2-c2ccc(O)cc2)CCc2cnoc2-3)cc1,-3.26% (active)
9,O=C(CO[N+](=O)[O-])Nc1ccc(C(=O)/C=C/c2ccc(Cl)cc2)cc1,48.7% (inactive)
10,COc1ccc(C2CC(=O)Oc3c(OC)c4c(c(OC)c32)OCO4)cc1 (stereo not given),96.9% (inactive)
11,C=CC(=O)Nc1cc(Nc2nccc(-c3cn(C)c4ccccc34)n2)c(OC)cc1N(C)CCN(C)C,-74.1% (active)
12,O=C(C[n+]1ccccc1Cl)c1ccc2c(c1)CCCC2,45.1% (inactive)
13,Cn1ncc2cc3c(Nc4ccc(Cl)cc4)cccc3nc21,79% (inactive)
14,CCN(CC)CCOc1nc2ccccc2c2c1-c1ccc(OC)cc1C2=O,14.3% (inactive)
15,Cc1sc2c(c1C)c(=O)nc1c(-c3nc4ccccc4s3)n[nH]n12,101% (inactive)
16,C#CC[C@@H]1C[C@]2(C)[C@H]3CC=C4[C@H]5[C@@H](C)[C@H](C)CC[C@]5(C(=O)NCCCN5CCN(CCCN)CC5)CC[C@@]4(C)[C@]3(C)CC[C@H]2C(C)(C)[C@H]1OC(C)=O,-72.9% (active)
17,NC(=Nc1ccccc1)SCCCCSC(N)=Nc1ccccc1,82.6% (inactive)
18,O=C(O)c1cn(C2CC2)c2cc(N3CCN(C(=O)N4CCOCC4)CC3)c(F)cc2c1=O,103% (inactive)
19,CN[C@@]12CC3(C=CC(=O)C=C3)O[C@]1(Cc1ccc(OC)cc1)N(C)C(=O)N2,23.7% (inactive)
20,CN(C)c1ccc(Cc2cc(-c3ccccc3)nn(C/C(=N/O)c3ccccc3)c2=O)cc1,57.1% (inactive)
